TDP1 cell noCPT: qHTS for Inhibitors of human tyrosyl-DNA phosphodiesterase 1 (TDP1): qHTS in cells in absence of CPT. DT40 Tdp1-/- hTDP1 cells, no CPT, ATP luminescence, 48 h. Potency, µM (titrated, usually from 46.2 µM), actives largely listed as inhibitors. 420,000 tested, 15% active. AID 686978, 2013; note: nearly all actives have a fitted effect of over 55% in size
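DT40 Tdp1-/-;hTDP1 cells, no CPT (DMSO vehicle only), 400 cells/well; compounds pin-transferred; ≥48 hr, 37 °C; CellTiter-Glo 30 min RT dark, luminescence read.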
HT1080 IDH1KD tx: toxicity to HT-1080 IDH1 knockdown cells (counter line). HT-1080 IDH1 knockdown viability, ATP luminescence, 48 h. Potency, µM (series often up to 46.1 µM), most hits filed as cytotoxic. 360,000 tested, 2% active. AID 686971
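Cytotoxicity counter-line: IDH1KD HT-1080, 48 h, CellTiter-Glo. Curves classed by r2, magnitude and activity.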
HT1080NT lethal: kills 2HG-producing HT-1080-NT fibrosarcoma cells; HT-1080-NT fibrosarcoma viability, CellTiter-Glo ATP luminescence, 48 h; Potency, µM (highest dose often 46.1 µM), usual class: cytotoxic; 360,000 tested, 1.6% active; AID 686970;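 note: NT is the 2HG producing partner of a matched IDH1 knockdown line; nearly all actives have a fitted effect of over 55% in size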
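Viability of the 2HG-overproducing fibrosarcoma line after 48 hours of compound exposure at 37 degrees C was determined by luminescence with CellTiter-Glo, and concentration-effect curves were then fitted and categorized.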
TDP1 cell CPT: growth inhibition of DT40 Tdp1-/-;hTDP1 cells with camptothecin (screen for TDP1 inhibitors); chicken DT40 Tdp1-/-;hTDP1 cells + 20 nM CPT, ATP luminescence, 48 h; Potency, µM (top dose mostly 46.2 µM), most hits filed as inhibitors; 420,000 tested, 12% active; AID 686979; note: nearly all actives have a fitted effect of over 55% in size
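Cell growth measured by CellTiter-Glo luminescence after a minimum 48 h, 37 C compound exposure with 20 nM CPT in Tdp1-knockout DT40 cells stably expressing hTDP1, seeded 400/well; qHTS titration format.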
IL-1B inflam inh: blocks inflammasome-driven IL-1 beta release; THP-1 LPS/ATP IL-1B secretion, AlphaLISA, 16 h; stronger effect = lower value; activity change, % at 57.5 µM; 360,000 tested, 4.7% active; AID 743279; in the data active = activity change below about -50%; inconclusive = mostly about -30% to -49%
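THP-1 cells pretreated 1 hr with compounds (up to 57.5 uM final), then stimulated with LPS (250 ng/mL final) plus ATP (1.25 mM final); secreted IL-1B measured by AlphaLISA after 16 hr, decreased signal indicating inhibition.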
Numbers stand for hits; 0 = inactive; ? = inconclusive; - = no result shown; [ ] = dose if it differs, or a comment. Compounds with a hit are over-represented: about 19% of the library has one in this group of screens. Unless noted, calls come from the whole dose curve; as a rule, active = well fitted curve in the direction sought with a large enough effect; inconclusive = small, poorly fitted or top-dose-only effect, or another doubt; inactive = no such curve, though single readings can be large; an effect the other way counts as inactive or inconclusive.

SMILES	TDP1 cell noCPT	HT1080 IDH1KD tx	HT1080NT lethal	TDP1 cell CPT	IL-1B inflam inh
O=S1(=O)N[C@@H](Cc2ccccc2)COc2cccc(N3CCN(Cc4ccccc4F)CC3)c21	18µM	?	?	?	0
CCOC(=O)C1(CCc2ccccc2)CCN(Cc2ccc(O)cc2)CC1	21µM	0	0	16µM	0
CCCC1C(=O)Nc2ccccc2N1C(=O)c1cccc(C)c1 (centres undefined)	0	0	0	0	0
COCCOC(=O)c1[nH]c2c(c1C)C(=O)CC(c1cc(OC)ccc1OC)C2 (centres undefined)	2.59µM	11.6µM	11.6µM	2.91µM	0
O=C(NNC(=O)c1sccc1-n1cccc1)Nc1ccc(F)cc1	0	0	0	0	0
CN1CCCN(C(=O)c2c(F)cccc2Cl)CC1	0	0	0	0	0
COc1ccc(-n2c(C)cc(/C=C3\C(=N)N4N=C(CC(=O)N5CCOCC5)SC4=NC3=O)c2C)c(OC)c1	?	?	0	?	0
Cc1sc2nc(CN3CCOCC3)[nH]c(=O)c2c1-c1ccccc1	0	0	0	0	0
COc1ccccc1C(=O)Nc1ccc(S(=O)(=O)N2CCCCC2c2cccnc2)cc1 (centres undefined)	?	?	0	?	0
CN(C)CCCN(C(=O)c1ccc2c(c1)CCCC2)c1nc2ccc(F)cc2s1	16µM	0	0	21µM	-
COc1ccc(C(=O)Nc2cccc(-c3cc4ccccc4oc3=O)c2)cc1[N+](=O)[O-]	?	?	16µM	0	0
O=C1OC(/C(=C\Nc2ccccc2)[N+](=O)[O-])c2ccccc21 (centres undefined)	0	?	?	0	-104
Brc1ccc(-c2cc3c(N4CCN(c5ccccc5)CC4)nccn3n2)cc1	0	-	-	0	-
Cc1cccc(C(=O)Nc2nnc(S(=O)(=O)N(C)c3ccccc3C)s2)c1	0	-	-	0	-
O=[N+]([O-])c1ccc(Sc2n[nH]c(-c3ccc(Cl)cc3Cl)n2)nc1	0	?	?	0	0
Cc1onc(-c2ccccc2Cl)c1C(=O)O/N=C(\N)c1ccc([N+](=O)[O-])o1	23.1µM	0	?	18.4µM	0
C=C1NN(C(C)C(=O)O)C(=O)N1c1ccc(OCc2ccccc2)cc1 (centres undefined)	0	-	-	0	-
O=C(CN1C(=O)NC2(CCCC2)C1=O)OCCOc1ccc(Br)cc1	18.4µM	0	0	14.6µM	0
O=C(NCCCc1nc2ccccc2n1Cc1ccc(Cl)cc1)c1ccco1	16µM	-	-	?	-
Cc1ccc(C)c(C(=O)CCC(=O)OCn2nnc3ccccc3c2=O)c1	0	0	0	0	0
COc1ccc(Br)cc1C(=O)Nc1ccccc1N1CCN(C(=O)c2ccccc2)CC1	16.4µM	0	0	?	-63.0
O=C1OC(/C(=C\NCc2ccccc2)[N+](=O)[O-])c2ccccc21 (centres undefined)	0	0	0	0	0
O=S(=O)(NC1CCCCC1)c1cccc(-c2nnc(-c3ccccc3)o2)c1	15µM	0	0	?	?
NS(=O)(=O)c1ccc(CCNC(=O)Nc2ccc(Cl)c(Cl)c2)cc1	23.1µM	?	0[9.24 µM]	?	0
Cc1cc(CNC(=O)COc2ccc(F)cc2F)c2ccccc2n1	?	0	0	?	0
SMILES	TDP1 cell noCPT	HT1080 IDH1KD tx	HT1080NT lethal	TDP1 cell CPT	IL-1B inflam inh
CC1CCCCN1S(=O)(=O)c1ccc(N(C(=O)c2cnccn2)C(C(=O)NC2CCCC2)c2cccs2)cc1 (centres undefined)	21µM	0	0	?	0
O=C(c1ccc(=O)n(Cc2ccccc2)n1)N1CCN(C/C=C/c2ccccc2)CC1	?	0	0	18.4µM	0
CSc1ccc(CN(C)Cc2nc3ccccc3c(=O)[nH]2)cc1	15µM	0	0	?	0
CN(C)CCN(C(=O)c1ccc(C(=O)c2ccccc2)cc1)c1nc2cc3c(cc2s1)OCO3	?	0	0	0	0
CCCCN(C)C(=O)c1cccc(OC2CCN(CC(C)(C)C)CC2)c1	?	0	0	?	0
CC(=O)c1ccc(S(=O)(=O)N(C)CC(=O)NCc2ccco2)cc1	0	0	0	0	0
Cc1noc(C)c1C(=O)N1CCN(c2ccc(OCc3ccccc3)cc2)CC1	16.4µM	0	0	14.6µM	0
CC(C)OC(=O)/C(C#N)=C/c1ccc(-c2ccc(SC(F)F)cc2)o1	?	0	0	?	0
Fc1ccccc1N1CCN(C2CCN(Cc3c[nH]c4ccccc34)CC2)CC1	?	0	0	16µM	0
COC(=O)c1ccc(C(=O)Nc2ccc3nc(-c4cccnc4)[nH]c3c2)cc1	5.2µM	0	0	0	0
COc1ccc(CNC(=O)c2nn(-c3ccccc3)cc2OC)cc1	?	0	0	0	?
